The assay concerns Acinetobacter baumannii. Put plainly: Antibacterial activity against Acinetobacter baumannii ATCC 19606 (CO-ADD:GN_034); MIC in CAMBH media using NBS plates, by Resazurin F(560/590). Format: functional. The conditions noted are these: Concentration 20 uM, ASSAY_TEST Inhibition of Bacterial Growth, detection method Resazurin, Fluorescence (ex560/em590), MEDIA CAMHB, plate type 384well, CORNING #3640, time 18 hr.
As to `CCOC(=O)N1C/C(=C\c2ccccc2)C(=O)/C(=C/c2ccccc2)C1`, the Inhibition is listed as 7.26%.

`O=C(Nc1ccc(Br)cc1)Nc1ccccc1Cl`: the Inhibition was -1.5%.

For the compound `N#C/C(=C\c1ccc(C#N)cc1)C(=O)c1ccccc1`, the Inhibition is on record as -6.48%.

As to `Nc1ccc(-c2nc3nc(N)nc(N)c3nc2-c2ccc(N)cc2)cc1`, the Inhibition is reported as -8.41%.

On to `Cc1cc(=O)oc2cc(OS(C)(=O)=O)ccc12`, for which the Inhibition is given as -3.66%.

`Nc1ccc(OC(=O)Nc2ccc(O)cc2)cc1`: the Inhibition is on record as 1%.

For `CCOC(=O)/C(C#N)=C/c1cccc(C)c1`, the Inhibition is recorded as 11.54%.

Consider `Cc1nc(S)nc(O)c1CCC1OCCO1`, for which the Inhibition was -2.91%.

In the case of `N#CC1C(=O)NC(=O)C(C#N)C12CCCC(C(F)(F)F)C2` (centres undefined), the Inhibition was found to be 8.61%.

Regarding `O=C1c2cc([N+](=O)[O-])ccc2-c2cc(Br)c(NC(=NO)C(F)(F)F)cc21`, the Inhibition is given as -25.99%.

As to `O=C(Nc1ccc(F)cc1)OCCOc1ccc(Br)cc1`, the Inhibition amounted to 0.97%.

Consider `O=C(O)CCC1(c2ccccc2)NC(=O)NC1=O` (centres undefined), for which the Inhibition is listed as -12.39%.

With `CCOC(=O)c1c(C)nc(C)c(C(=O)OCC)c1-c1ccc(OC)cc1`, the Inhibition was determined as 2.04%.

On to `O=C(Nc1ccc2ccccc2c1)c1cccc(F)c1`, for which the Inhibition is given as -12.84%.

For `CCOC(=O)c1c(N)ssc1=S`, the Inhibition is recorded as 2.94%.

For `O=C(Nc1ccc(C2=NCCCN2)cc1)Nc1ccc(C2=NCCCN2)cc1`, the Inhibition came to 9.82%.

Take `CCOC(=O)/C=C/c1ccc(C(=O)OCC)[nH]1`: the Inhibition was 10.2%.

Consider `CCOC(=O)c1nc(SC)n(C)c1C(=O)OCC`, for which the Inhibition is reported as -12.95%.

Regarding `c1ccc(CSc2nc3c[nH]cnc-3n2)cc1`, the Inhibition is on record as -4.41%.

The record behind these values is ChEMBL document CHEMBL4296182, “CO-ADD screening of NIH NCI Diversity Set V”.
